Experimental data from PubChem BioAssay AID2284205 (EPA ToxCast).
The source made the active and inactive calls. The calls were made as follows: active = hit-call score of the fitted dose curve at least 0.9, where 1 is the maximum; inactive = score below 0.9.

Target: Peroxisome proliferator-activated receptor gamma (Homo sapiens) (UniProt P37231)
Assay: ERF_TW_NR_hPPARG: Eurofins (ERF) Nuclear Receptor (NR) Radioligand Binding LeadHunter Assay for human Peroxisome Proliferator-activated Receptor gamma (PPARg) Agonism, conducted at Taiwan lab site
Experimental: ERF_TW_NR_hPPARG is a biochemical, single-readout assay that uses extracted gene-proteins in a cell-free assay. Measurements were taken 24 hour after chemical dosing in a 96-well plate. See PPARgamma Human NHR Binding (Agonist Radioligand) Assay, Panlabs.ERF_TW_NR_hPPARG is an assay component calculated from the ERF_TW_NR_hPPARG assay. It is designed to measure radioligand binding using a type of binding reporter as detected by scintillation counting with radiometry technology.Data from the assay component ERF_TW_NR_hPPARG was analyzed at the assay endpoint, ERF_TW_NR_hPPARG, in the positive analysis fitting direction relative to DMSO as the negative control and baseline of activity. Using a type of binding receptor, gain-of-signal activity can be used to understand changes in binding receptor as they relate to gene PPARG.To generalize the intended target to other relatable targets, this assay endpoint is annotated to the nuclear receptor intended target family, where the subfamily is non-steroidal.
Human recombinant PPARgamma-LBD expressed in insect cells are used in modified Tris-HCl buffer pH 7.2. A 0.03 ug aliquot is incubated with 5 nM [3H]Rosiglitazone and 1 ug anti-GST antibody for 24 hours at 4C. Non-specific binding is estimated in the presence of 10 uM rosiglitazone. Receptors are counted to determine [3H]Rosiglitazone specifically bound. Compounds are screened at 10 uM.Test Sample Requirements: Minimum for 1) Screen: 25 ul of 10 mM stock -OR- 1 mg (pre-weighed). 2) Dose Response: 60 ul of 10 mM stock -OR- 1 mg (pre-weighed).

Peroxisome proliferator-activated receptor gamma (Homo sapiens), sequence (P37231 whole entry, looked up): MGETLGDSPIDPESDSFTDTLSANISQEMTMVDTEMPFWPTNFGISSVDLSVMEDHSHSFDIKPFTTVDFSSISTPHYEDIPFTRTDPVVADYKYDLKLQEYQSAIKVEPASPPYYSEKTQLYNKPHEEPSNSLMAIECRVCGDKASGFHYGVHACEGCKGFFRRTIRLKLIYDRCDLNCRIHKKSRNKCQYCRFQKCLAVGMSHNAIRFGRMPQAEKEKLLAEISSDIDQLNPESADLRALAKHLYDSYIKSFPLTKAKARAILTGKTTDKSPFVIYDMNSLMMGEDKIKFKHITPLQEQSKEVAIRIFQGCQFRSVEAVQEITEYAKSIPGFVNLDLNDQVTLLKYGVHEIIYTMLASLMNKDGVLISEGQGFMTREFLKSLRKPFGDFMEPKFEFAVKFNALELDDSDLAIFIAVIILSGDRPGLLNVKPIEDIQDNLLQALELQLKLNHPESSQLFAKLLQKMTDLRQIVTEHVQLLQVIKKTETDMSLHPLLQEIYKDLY

AC50, active:
O=S(=O)(O)C(F)(F)C(F)(F)C(F)(F)C(F)(F)C(F)(F)C(F)(F)C(F)(F)F 31.7 µM, O=C(O)C(F)(F)C(F)(F)C(F)(F)C(F)(F)C(F)(F)C(F)(F)C(F)(F)C(F)(F)Cl 13.4 µM, O=C(CC(=O)C(F)(F)C(F)(F)C(F)(F)F)c1cccs1 7.47 µM
